# Most compounds without a hit are left out; they make up all but 3.2% or so of the library.
# PLK1 PBD block: blocks phosphopeptide binding to human PLK1 polo-box domain | Plk1 PBD binding of FITC phosphopeptide, fluorescence polarization | Potency, µM, for inactives: max response, negative = inhibition, hits mostly inhibitors | actives 2.8% (n = 360,000) | AID 720504; further: potency means the concentration at half of the fitted maximal effect; series mostly up to about 57 µM; nearly all actives have a fitted effect of over 65% in size
# VDR inhibitor: blocks the human vitamin D receptor; VDR-SRC2-3 peptide fluorescence polarization, 2 h; AID 504847; P11473; actives 0.93% (n = 400,000); Potency, µM, inactives show max response, negative = inhibition, hits mostly inhibitors; further: potency means the concentration at half of the fitted maximal effect
#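 VDR–SRC2-3 interaction, FP format. Cmpds 23 nl via pintool, brief spin, 2 h ambient incubation.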
# GALK inh: galactokinase (human) inhibition. P51570. Purified GALK, Kinase-Glo residual ATP luminescence. Potency, µM (series often up to 57.5 µM), for inactives: at the highest dose activity change, negative = inhibition, usual class: inhibitors. actives 0.007% (n = 270,000). AID 1868; further: potency means the concentration at half of the fitted maximal effect
#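 Compounds were pin-transferred into ATP buffer (35 uM final), then GALK plus galactose (5 nM, 100 uM final) was added. After 1 h at room temperature, Kinase-Glo Plus was added and luminescence read after 10 min.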
# USP2a inh: blocks human ubiquitin-specific protease USP2a; Potency, µM (series often up to 38.3 µM), inactives show at the top dose activity change, negative = inhibition, hits mostly inhibitors; O75604; actives 0.01% (n = 330,000); USP2 core, Ub-CHOP2 coupled fluorogenic reporter, 485/531; AID 463254;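 further: potency means the concentration at half of the fitted maximal effect; plate controls were DMSO wells for no effect and full inhibition by NEM control for full effect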
# Target sequence (O75604 whole entry, looked up): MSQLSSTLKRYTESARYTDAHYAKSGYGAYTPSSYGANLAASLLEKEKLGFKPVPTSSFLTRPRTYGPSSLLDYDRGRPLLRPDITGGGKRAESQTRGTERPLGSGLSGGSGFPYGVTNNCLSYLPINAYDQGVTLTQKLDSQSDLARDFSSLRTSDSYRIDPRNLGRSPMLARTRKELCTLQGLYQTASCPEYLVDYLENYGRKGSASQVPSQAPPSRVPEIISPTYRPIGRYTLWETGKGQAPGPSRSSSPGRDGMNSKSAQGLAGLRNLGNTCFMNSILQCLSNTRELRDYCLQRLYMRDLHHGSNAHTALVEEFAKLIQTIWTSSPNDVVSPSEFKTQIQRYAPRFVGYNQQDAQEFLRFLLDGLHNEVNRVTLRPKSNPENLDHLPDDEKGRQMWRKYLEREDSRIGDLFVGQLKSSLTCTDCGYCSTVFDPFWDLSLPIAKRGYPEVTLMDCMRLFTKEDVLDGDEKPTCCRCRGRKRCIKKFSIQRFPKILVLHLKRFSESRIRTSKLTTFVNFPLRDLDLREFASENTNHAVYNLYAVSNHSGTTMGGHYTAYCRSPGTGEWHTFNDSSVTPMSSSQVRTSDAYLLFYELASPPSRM
#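 Deubiquitinase activity read as fluorescence (485/531 nm) after Ub-CHOP2 cleavage activates the enterokinase reporter on its substrate; USP2 core 10nM, Ub-CHOP2 and substrate 25nM each, 30min compound preincubation then 60min RT; data normalized to NEM, curves fitted.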
# USP1 inh: inhibitors of human USP1/UAF1 deubiquitinase; AID 743255; recombinant USP1/UAF1, Ub-Rhodamine cleavage fluorescence; Potency, µM (doses to about 57.1 µM), without a hit: at the highest dose activity change, negative = inhibition, most hits filed as inhibitors; actives 0.23% (n = 390,000); further: potency means the concentration at half of the fitted maximal effect; nearly all actives have a fitted effect of over 60% in size
#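 USP1/UAF1 complex (1 nM) preincubated 15 min at room temperature with compound, then Ub-Rho substrate (150 nM final) added. Kinetic fluorescence at 480/540 nm over 6 reads at 60 s intervals; 50 mM HEPES pH 7.8, 0.5 mM EDTA, 0.1 mg/ml BSA, 1 mM TCEP, 0.01% Tween-20.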
# Coupling enz: coupling enzyme interference in Giardia aldolase counter-screen; coupling enzyme system counterscreen, AmpLite Red fluorescence; activity change, negative = inhibition, % at 58.2 µM, hits read low; actives 0.67% (n = 290,000); in the data active means activity change below about -30%
#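 Counterscreen lacking aldolase: glyceraldehyde-3-phosphate coupling-enzyme reagent preincubated 10 min at RT with compound (at 57.5 uM final), then substrate/coupling system with AmpLite Red added; fluorescence read at 525/598 nm after 20 min RT.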
# An asterisk follows results filed as active; ? = inconclusive; . = not tested or not shown; ! = repeats disagree. Unless noted, the call rests on the fitted dose curve; in most records, active means well fitted curve in the direction sought with a large enough effect; inconclusive means small, poorly fitted or top-dose-only effect, or another doubt; inactive means no such curve, though single readings can be large; an effect the other way counts as inactive or inconclusive. Unless noted, on the % scale 0 is the no-effect control and ±100 the full control effect.
SMILES,PLK1 PBD block,VDR inhibitor,GALK inh,USP2a inh,USP1 inh,Coupling enz
CCOc1ccccc1CN1CCNC(=O)C1CC(=O)NC1CCCCCC1 (stereo unspecified),21µM*,?,1%,0%,-15%,-4
COC(=O)c1ccc(-n2cc(-c3ccc(OC)cc3)[nH]c2=S)cc1,6.7µM*,-17%,1%,-1%,-16%,-3
COc1ccc(-c2c(C)n([O-])c(C)c(C)[n+]2=O)cc1,24µM*,-4%,1%,0%,-4%,0
COc1ccc(S(=O)(=O)NCc2ccccc2Cl)cc1OC,2%,18%,-2%,0%,-15%,-4
C/C(=N\O)C(=O)NCc1ccccn1,1%,-13%,1%,-1%,-13%,0
O=C1C(Cl)=C(NCCN2CCOCC2)C(=O)c2ccccc21,0%,-13%,5%,2%,?,-17
COn1c(=O)c(-c2cccs2)[n+]([O-])c2ccccc21,2.1µM*,0%,-1%,2%,-5%,0
O=c1c2c([N+](=O)[O-])cc([N+](=O)[O-])cc2nc2ccccn12,-4%,-16%,.,0%,-23%,0
COc1ccccc1NC(=O)c1ccc(N)cc1,-2%,-11%,3%,4%,-27%,0
CCOC(=O)c1ccc(NC(=O)c2ccc(C)c(S(=O)(=O)N3CCOCC3)c2)cc1,27µM*,-11%,3%,0%,-20%,-1
COc1ccc(NC2C=CS(=O)(=O)C2)c(OC)c1 (stereo unspecified),-16%,5%,1%,1%,-7%,-41*
O=C(NC1CCCCC1)c1ccc2ccccc2c1O,3%,.,.,.,-23%,.
CCCCCOc1ccc(C(=O)CCN2CCOCC2)cc1,30µM*,?,-1%,0%,-22%,2
COc1cccc(N=Cc2c[nH][nH]c2=O)c1,27µM*,?,-1%,3%,-19%,0
CCCN1C(=O)c2ccccc2NC1c1ccc(Cl)c(Cl)c1 (stereo unspecified),21µM*,?,-3%,-1%,-24%,-1
Cc1ccc([C@@H]2CC=C(C(=O)O)[C@H](c3ccc(C(C)(C)C)cc3)N2S(=O)(=O)c2ccc(C)cc2)cc1,27µM*,-6%,.,?,?,.
O=C(NCc1cc(C(F)(F)F)ccc1Cl)c1cccc2c1C(=O)c1ccc(N3CCCCC3)cc1S2(=O)=O,?,-12%,.,3%,20µM*,.
CCc1nnc(NC(=O)C2COc3ccccc3O2)s1 (stereo unspecified),-5%,-4%,-4%,2%,-4%,1
C[C@@]12C=Cc3occc3C1CC[C@@]13C[C@@H](CCC12)[C@@](O)(CO)C3 (stereo partly specified),.,40µM*,.,.,.,2
O=C(CCn1nnc2ccccc21)N1CCC(O)(c2cccc(F)c2)CC1,27µM*,?,6%,0%,-10%,2
COc1cc(/C=C2\SC(=O)NC2=O)ccc1Oc1ccc([N+](=O)[O-])cc1[N+](=O)[O-],21µM*,?,4%,0%,-16%,3
CN(C)c1ccc(N2CN=C3SCC(=O)N3C2)cc1,1%,?,3%,-9%,-9%,-51*
CCCCCOC(=O)c1[nH]c2c(c1C)C(=O)CC(c1ccco1)C2 (stereo unspecified),24µM*,79µM*,.,-3%,-6%,-5
COc1ccc(CCNC(=O)c2ccc(OCc3c(C)noc3C)cc2)cc1OC,7%,2%,.,0%,-13%,.
COc1c(OC2OC(C(=O)O)C(O)C(O)C2O)cc(O)c2c(=O)cc(-c3ccccc3)oc12 (stereo unspecified),-14%,-5%,.,0%,-20%,0
SMILES,PLK1 PBD block,VDR inhibitor,GALK inh,USP2a inh,USP1 inh,Coupling enz
CC1CC(=O)C(C(C2=C(O)CC(C)CC2=O)c2ccccc2)=C(O)C1 (stereo unspecified),12µM*,?,.,.,3%,.
c1ccc(CNc2nc3ccccc3[nH]2)cc1,2%,7%,7%,2%,-1%,2
O=c1[nH]c2ccccc2c(O)c1SCCO,-6%,0%,5%,2%,-5%,-2
Cc1ccccc1-c1nnc(SCC(=O)NC2CCCCC2)o1,-3%,7%,0%,-1%,-22%,-1
N/C(=N\OC(=O)/C=C/c1ccccc1)c1ccncc1,5%,-3%,-1%,-4%,-17%,1
O=C1NC(=O)/C(=C\c2ccccc2Oc2ccc(F)c(F)c2)S1,27µM*,-9%,-5%,-2%,-10%,10
O=S(=O)(NN1CCOCC1)c1ccc(Br)s1,3µM*,?,-1%,-7%,-19%,.
O=C(c1ccco1)[C@@H]1[C@@H]2C(=O)N(c3ccc(F)cc3)C(=O)[C@@H]2C2c3ccccc3C=CN21 (stereo partly specified),.,.,1%,5%,.,-40*
Cc1cccc(NC(=O)CCn2cnnn2)c1C,.,4%,.,.,-10%,.
Oc1cccc(C=NCc2ccccc2)c1O,-18%,?,0%,1%,?,-37*
Cn1c(CS/C(N)=N/N=C/c2ccccc2)c(Br)c(=O)n1-c1ccccc1,24µM*,50µM*,.,5%,-1%,1
O=C(Nc1ccc(NC(=O)c2cccs2)cc1)c1ccco1,-3%,1%,-2%,2%,-18%,1
O=C(CN1C(=O)c2ccccc2S1(=O)=O)NCCSCc1cccc(Cl)c1,-16%,18%,-2%,-1%,-6%,-9
O=S(=O)(Nc1cc(O)cc2cccnc12)c1ccc(Br)s1,.,.,.,.,.,-68*
Cc1ccc(C(=O)O)cc1-c1ccc(C=C2C(=O)c3ccccc3C2=O)o1,?,-11%,2%,1%,-17%,-2
CC1CCCN(C(=O)C2CCN(S(=O)(=O)c3ccc4c(c3)CC(C)N4C(=O)C3CC3)CC2)C1 (stereo unspecified),-3%,24%,-3%,-1%,-7%,2
COc1ccc(N2CCN(C(=O)c3cccc(F)c3)CC2)c([N+](=O)[O-])c1,-12%,-4%,-1%,1%,-23%,5
COC(=O)[C@@]1(C)[C@H]2C(=O)N(Cc3ccccc3)C(=O)[C@H]2[C@H]2CN=C(SCc3ccccc3)N21,-18%,-13%,.,-10%,-21%,.
CCN(CCCNC(=O)CSc1cc(=O)n(C)c2ccccc12)c1ccccc1,.,-5%,.,.,-23%,.
CN(C)c1ccc([N+](=O)[O-])cc1C(=O)O,2%,1%,-6%,1%,-9%,2
CCOc1ccc(N(CC)C(=O)COc2cc(=O)n(CC)c3ccccc23)cc1,27µM*,-23%,-2%,0%,-10%,0
CCOc1ccccc1CN1CCC(O)CC1,-6%,-10%,-1%,1%,-12%,0

# From PubChem
